# Experimental data as given in PubChem BioAssay.
# Activity calls are given as the source filed them.
# Key:
# [1] = test system: Wnt5a (protein binding on small-molecule microarray); assay: Wnt5a binders on small-molecule microarray, primary screen, biophysical, 635/667 nm fluorescence (AID 1142); conditions: 635 nm fluorescence, higher = more signal;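 further: fluorescence read at 667 nm with signal to noise per printed feature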
# [2] = cell viability in Huh7 cells, primary screen, cytotoxicity control for HCV replication inhibitor project, CellTiter-Glo luminescence, basal, 48 h (AID 1143); conditions: Huh7 HCV replicon, higher = more signal, called active from +8 up or from −8 down;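 further: Huh7 hepatoma cells carrying a hepatitis C replication reporter with no stimulus; test concentration not given here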
# [3] = CREB reporter modulators without forskolin, primary screen, cell-based, PC12, CRE-LacZ reporter, unstimulated (AID 1145); conditions: no forskolin, luminescence, 4.5 h, higher = more signal, called active from +8 up or from −8 down
# [4] = CREB reporter modulators under forskolin, primary screen, cell-based, PC12, CRE-LacZ reporter, forskolin-stimulated (AID 1146); conditions: luminescence, 4.5 h, higher = more signal, called active from +8 up or from −8 down;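 further: PC12 cells with 6xCRE LacZ reporter stimulated by forskolin 10 µM; beta-galactosidase reporter signal reflecting CREB driven transcription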
# [5] = molecular target: Streptavidin (Streptomyces avidinii) (UniProt P22629); assay: streptavidin binders on small-molecule microarray, primary screen, artefact control for SMM compound annotation, biophysical, 635/667 nm fluorescence (AID 1147); conditions: streptavidin binding, higher = more signal;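 further: signal reflects streptavidin binding to arrayed compounds as a control protein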
# Chain of Streptavidin (Streptomyces avidinii) (P22629 whole entry, looked up): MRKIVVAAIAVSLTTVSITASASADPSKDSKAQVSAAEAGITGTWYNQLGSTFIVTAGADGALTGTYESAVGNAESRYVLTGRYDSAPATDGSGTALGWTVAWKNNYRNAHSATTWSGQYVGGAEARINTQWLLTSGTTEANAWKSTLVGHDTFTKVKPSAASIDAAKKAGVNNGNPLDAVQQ
# [6] = small-molecule binders of probe aInhba, primary screen, biochemical, small-molecule microarray, 635/667 nm fluorescence (AID 1148); conditions: higher = more signal;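 further: score merges 667nm spot fluorescence with signal-to-noise for antibody binding to printed compounds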
# [7] = molecular target: Torsin-1A (Homo sapiens) (UniProt O14656); assay: torsin A binders from cell lysate, primary screen, small-molecule microarray, wild-type, 635/667 nm (AID 1149); conditions: COS7 hTOR1A-WT lysate, 635 nm fluorescence, higher = more signal
# Chain of Torsin-1A (Homo sapiens) (O14656 whole entry, looked up): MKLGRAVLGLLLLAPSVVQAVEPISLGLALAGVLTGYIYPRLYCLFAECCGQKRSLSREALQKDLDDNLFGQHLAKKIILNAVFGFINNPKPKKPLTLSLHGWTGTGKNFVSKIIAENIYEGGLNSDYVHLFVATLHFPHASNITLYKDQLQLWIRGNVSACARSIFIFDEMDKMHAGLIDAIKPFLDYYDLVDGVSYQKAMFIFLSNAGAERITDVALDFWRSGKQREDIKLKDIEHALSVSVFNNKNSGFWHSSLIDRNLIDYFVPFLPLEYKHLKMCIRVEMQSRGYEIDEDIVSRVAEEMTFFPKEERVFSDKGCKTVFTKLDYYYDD
# [8] = molecular target: Torsin-1A (Homo sapiens) (UniProt O14656); assay: small-molecule binders of mutant TOR1A in lysate, primary screen, cell lysate, small-molecule microarray, COS7 lysate, 635/667 nm fluorescence (AID 1150); conditions: COS7 hTOR1A mutant lysate, 635 nm fluorescence, higher = more signal;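 further: score pools 667 nm emission and signal to noise measuring lysate protein binding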
# [9] = test system: Sonic hedgehog protein (Shh); assay: small-molecule binders of Shh protein, primary screen, biochemical, small-molecule microarray, 635/667 nm fluorescence (AID 1151); conditions: small-molecule microarray binding, 635 nm fluorescence; higher = more signal;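 further: Shh protein binding to compounds spotted on small-molecule microarray slides; score combines spot fluorescence intensity with signal-to-noise across triplicate slides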
# [10] = E. coli DRC41 culture turbidity changes, primary screen, E. coli filamentation inducer project, strain DRC41, OD650, 48 h (AID 1152);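 further: E. coli MC1000 strain DRC41 lacking acrAB efflux pump and sulA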; conditions: E. coli DRC41 (acrAB sulA), higher = more signal, called active from +8 up or from −8 down
# [11] = small-molecule binders of probe aLefty1, primary screen, biochemical, small-molecule microarray, 635/667 nm fluorescence (AID 1153); conditions: higher = more signal;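 further: score merges spot fluorescence with signal-to-noise ratio from the scanned slide images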
# [12] = PSAC antagonists in infected red cells, primary screen, cell-based, P. falciparum Indochina, OD700, 1 h (AID 1154); conditions: P. falciparum Indochina infected RBC osmotic lysis, higher = more signal, called active from +8 up or from −8 down
# [13] = PSAC antagonists in infected red cells, primary screen, cell-based, P. falciparum Indochina, OD700, 2 h (AID 1155);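 further: lysis reports solute entry through the parasite surface anion channel PSAC; channel blockers reduce lysis of infected cells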; conditions: P. falciparum Indochina infected erythrocytes, osmotic lysis OD700; higher = more signal, called active from +8 up or from −8 down
# [14] = osmotic lysis modulators in infected erythrocytes, primary screen, PSAC antagonist project, cell-based, P. falciparum Indochina, OD700, 3 h (AID 1156); conditions: higher = more signal, called active from +8 up or from −8 down
# [15] = PSAC antagonists in infected red cells, primary screen, cell-based, P. falciparum Indochina, OD700, 18 h (AID 1157); conditions: P. falciparum Indochina infected erythrocytes, osmotic lysis OD700, 18 h; higher = more signal, called active from +8 up or from −8 down
# [16] = modulators of S6 phosphorylation in cells, primary screen, cell-based, A549, cytoblot, luminescence, serum-stimulated (AID 1158); conditions: A549 phospho-S6 cytoblot, 5 h, higher = more signal;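 further: serum-stimulated A549 lung adenocarcinoma cells; signal is phosphorylated S6 detected by cytoblot immunostaining with HRP secondary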
# [17] = molecular target: NADPH oxidase 2 (Homo sapiens) (UniProt P04839); assay: NOX2-dependent H2O2 signal modulators, primary screen, NOX inhibitor project, cell-based, HEK293-NOX2, PMA-stimulated, Amplex Red fluorescence (AID 1159); conditions: 45 min, higher = more signal, called active from +8 up or from −8 down; further: test concentration not given here
# Chain of NADPH oxidase 2 (Homo sapiens) (P04839 whole entry, looked up): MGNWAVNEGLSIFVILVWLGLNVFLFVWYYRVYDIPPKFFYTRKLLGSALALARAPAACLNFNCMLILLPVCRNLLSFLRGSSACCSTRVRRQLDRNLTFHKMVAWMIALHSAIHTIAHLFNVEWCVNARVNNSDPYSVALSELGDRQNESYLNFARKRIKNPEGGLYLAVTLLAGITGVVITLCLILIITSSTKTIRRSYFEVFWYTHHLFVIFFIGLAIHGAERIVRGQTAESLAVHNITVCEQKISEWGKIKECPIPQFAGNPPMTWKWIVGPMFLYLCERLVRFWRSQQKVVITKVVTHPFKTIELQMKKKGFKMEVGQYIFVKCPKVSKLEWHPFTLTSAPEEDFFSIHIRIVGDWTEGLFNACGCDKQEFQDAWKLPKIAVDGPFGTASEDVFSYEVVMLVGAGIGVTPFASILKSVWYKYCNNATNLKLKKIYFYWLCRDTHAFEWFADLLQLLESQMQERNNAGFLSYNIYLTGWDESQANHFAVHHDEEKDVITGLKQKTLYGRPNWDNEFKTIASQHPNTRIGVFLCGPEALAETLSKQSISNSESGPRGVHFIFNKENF
# [18] = molecular target: NADPH oxidase 4 (Homo sapiens) (UniProt Q9NPH5); assay: NOX4-dependent H2O2 signal modulators, primary screen, NOX inhibitor project, cell-based, HEK293-NOX4, tetracycline-induced, Amplex Red fluorescence (AID 1160); conditions: 45 min, higher = more signal, called active from +8 up or from −8 down
# Chain of NADPH oxidase 4 (Homo sapiens) (Q9NPH5 whole entry, looked up): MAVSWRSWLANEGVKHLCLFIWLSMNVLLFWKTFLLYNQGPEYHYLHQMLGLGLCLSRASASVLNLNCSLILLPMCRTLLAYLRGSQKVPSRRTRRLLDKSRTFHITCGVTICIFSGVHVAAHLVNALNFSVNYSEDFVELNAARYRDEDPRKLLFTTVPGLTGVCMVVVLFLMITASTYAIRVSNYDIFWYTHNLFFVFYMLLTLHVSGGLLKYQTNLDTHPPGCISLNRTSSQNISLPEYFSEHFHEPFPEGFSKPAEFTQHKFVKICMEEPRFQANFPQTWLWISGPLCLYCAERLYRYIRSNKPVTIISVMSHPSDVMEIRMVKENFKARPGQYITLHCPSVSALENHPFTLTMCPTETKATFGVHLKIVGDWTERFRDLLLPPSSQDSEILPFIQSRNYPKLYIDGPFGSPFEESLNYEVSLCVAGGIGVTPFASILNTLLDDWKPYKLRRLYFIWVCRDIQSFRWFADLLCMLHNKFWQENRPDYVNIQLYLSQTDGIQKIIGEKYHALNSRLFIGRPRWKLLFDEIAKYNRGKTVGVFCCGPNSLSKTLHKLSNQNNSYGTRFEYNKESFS
# [19] = molecular target: NADPH oxidase 5 (Homo sapiens) (UniProt Q96PH1); assay: NOX5-dependent H2O2 signal modulators, primary screen, NOX inhibitor project, cell-based, HEK293-NOX5, Amplex Red fluorescence (AID 1161); conditions: HEK293-NOX5, ionomycin, 45 min, higher = more signal
# Chain of NADPH oxidase 5 (Homo sapiens) (Q96PH1 whole entry, looked up): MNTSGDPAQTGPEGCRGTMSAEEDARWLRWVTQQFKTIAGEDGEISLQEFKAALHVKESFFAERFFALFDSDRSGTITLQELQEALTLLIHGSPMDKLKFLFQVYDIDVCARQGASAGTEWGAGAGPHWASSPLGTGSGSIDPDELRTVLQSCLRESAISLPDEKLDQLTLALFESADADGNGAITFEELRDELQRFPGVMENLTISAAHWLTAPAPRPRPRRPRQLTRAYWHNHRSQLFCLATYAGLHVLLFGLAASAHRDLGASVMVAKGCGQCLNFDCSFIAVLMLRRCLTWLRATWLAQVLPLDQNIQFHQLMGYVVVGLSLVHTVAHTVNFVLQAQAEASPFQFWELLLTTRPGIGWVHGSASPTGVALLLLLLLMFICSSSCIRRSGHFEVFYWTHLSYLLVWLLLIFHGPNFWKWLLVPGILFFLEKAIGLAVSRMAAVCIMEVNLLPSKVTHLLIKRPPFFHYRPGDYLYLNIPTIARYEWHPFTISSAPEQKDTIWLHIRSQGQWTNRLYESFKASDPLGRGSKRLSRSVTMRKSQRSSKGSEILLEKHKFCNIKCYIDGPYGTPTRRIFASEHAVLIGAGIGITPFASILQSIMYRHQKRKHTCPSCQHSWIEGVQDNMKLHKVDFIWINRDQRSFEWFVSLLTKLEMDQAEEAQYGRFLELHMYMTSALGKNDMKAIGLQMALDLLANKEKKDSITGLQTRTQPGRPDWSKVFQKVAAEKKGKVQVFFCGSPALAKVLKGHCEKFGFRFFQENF
structure (smiles),measurement,setting,value
CC(C)[Si]1(C(C)C)OCc2cc(C3CC3)nc(-c3ccccc3)c21,composite z-score,[1],-0.125
same,z-score,[2],-1.63 (inactive)
same,z-score,[3],0.339 (inactive)
same,z-score,[4],-1.08 (inactive)
same,composite z-score,[5],-0.0842
same,composite z-score,[6],-0.108
same,composite z-score,[7],0.188
same,composite z-score,[8],0.127
same,composite z-score,[9],0.545
same,z-score,[10],2.37 (inactive)
same,composite z-score,[11],-0.0573
same,z-score,[12],2.84 (inactive)
same,z-score,[13],0.201 (inactive)
same,z-score,[14],0.531 (inactive)
same,z-score,[15],-0.15 (inactive)
same,z-score,[16],1.34
same,z-score,[17],1.86 (inactive)
same,z-score,[18],1.06 (inactive)
same,z-score,[19],-1.28
COc1ccc([Si](C)(C)[C@H]2[C@H](CC(=O)N3Cc4ccccc4C[C@H]3CO)O[C@@]3(C(=O)N(Cc4cccc(N5CCOC5=O)c4)c4ccccc43)[C@@H]2C)cc1,composite z-score,[1],0.341
same,z-score,[2],-3.32 (inactive)
same,z-score,[3],5.51 (inactive)
same,z-score,[4],-1.25 (inactive)
same,composite z-score,[5],0.0303
same,composite z-score,[6],0.0086
same,composite z-score,[7],0.287
same,composite z-score,[8],0.383
same,composite z-score,[9],1.37
same,z-score,[10],0.666 (inactive)
same,composite z-score,[11],-0.012
same,z-score,[12],4.02 (inactive)
same,z-score,[13],1.09 (inactive)
same,z-score,[14],0.739 (inactive)
same,z-score,[15],0.771 (inactive)
same,z-score,[16],2.73
same,z-score,[17],-1.14 (inactive)
same,z-score,[18],0.916 (inactive)
same,z-score,[19],-1.09
CCCCO[C@H]1C[C@H]2C(Br)=C[C@@]1(CO)C(=O)[C@]21CO1,composite z-score,[1],-0.112
same,z-score,[2],-0.483 (inactive)
same,z-score,[3],0.577 (inactive)
same,z-score,[4],-0.67 (inactive)
same,composite z-score,[5],-0.0819
same,composite z-score,[6],0.0714
same,composite z-score,[7],0.0005
same,composite z-score,[8],0.281
same,composite z-score,[9],0.536
same,z-score,[10],2.71 (inactive)
same,composite z-score,[11],-0.198
same,z-score,[12],-0.789 (inactive)
same,z-score,[13],-1 (inactive)
same,z-score,[14],-0.269 (inactive)
same,z-score,[15],-2.44 (inactive)
same,z-score,[16],1.69
same,z-score,[17],-0.446 (inactive)
same,z-score,[18],0.493 (inactive)
same,z-score,[19],0.178
C=CC[C@]1(C(=O)NCC(O)CO)N=C(c2ccc(OCCCO)cc2)O[C@H]1c1ccccc1 (stereo partly specified),composite z-score,[1],0.621
same,z-score,[2],-0.371 (inactive)
same,z-score,[3],1.37 (inactive)
same,z-score,[4],-0.804 (inactive)
same,composite z-score,[5],0.0012
same,composite z-score,[6],-0.146
same,composite z-score,[7],2.71
same,composite z-score,[8],3.09
same,composite z-score,[9],-0.559
same,z-score,[10],1.46 (inactive)
same,composite z-score,[11],-0.179
same,z-score,[12],6.95 (inactive)
same,z-score,[13],0.741 (inactive)
same,z-score,[14],1.55 (inactive)
same,z-score,[15],0.618 (inactive)
same,z-score,[16],0.672
same,z-score,[17],1.22 (inactive)
same,z-score,[18],0.542 (inactive)
same,z-score,[19],0.195
